# According to PubChem BioAssay (NCATS):
# Unmarked numbers belong to inactive results. Inconclusive results are not listed. The source made the active and inactive calls. Unless noted, calls come from the whole dose curve; as a rule, active = well fitted curve in the direction sought with a large enough effect; inconclusive = small, poorly fitted or top-dose-only effect, or another doubt; inactive = no such curve, though single readings can be large; an effect the other way counts as inactive or inconclusive.
# Key:
# [1] = target: Lysosomal acid glucosylceramidase (Homo sapiens) (UniProt P04062); test: Glucocerebrosidase-p2 (AID 348; in the data active = potency below about 10 µM; note: potency is the fitted concentration of half-maximal effect); conditions: purified GBA, blue fluorogenic substrate, 40 min
# Summary of the method: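 Compounds titrated from 0.6 nM upwards against 0.2 nM enzyme in pH 5.9 citric acid/KH2PO4, taurocholate, tween-20; blue fluorogenic substrate 80 uM, 40 min room temperature, stopped and read Ex 365/Em 440 for AC50.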
# [2] = AP1 Signaling Pathway (AID 357; active = well fitted curve in either direction with a large enough effect, not every such curve was filed as active;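 note: ME-180 reporter cells stimulated with EGF at its EC50 level; % is set by controls: 0 for no effect and ±100 for the full control effect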); conditions: ME-180 AP-1-bla reporter, EGF-induced, beta-lactamase ratio, 5 h; at 7.69 µM (top of the series) unless noted
# Summary of the method: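 Modulation of EGF-driven AP-1 transcription was assessed with a beta-lactamase reporter in ME-180 cells. Compound and EC50 EGF were co-incubated 5 hours at 37 °C before 2.5-hour CCF4 loading at room temperature and dual-emission reading.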
# [3] = target: Cytochrome P450 1A2 (Homo sapiens) (UniProt P05177); test: p450-cyp1a2 (AID 410; calls by dose curve; note: potency is the fitted concentration of half-maximal effect); conditions: recombinant CYP1A2, luciferin-ME demethylation, luminescence; series mostly up to 57 µM
# Summary of the method: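 Human CYP1A2 (20nM) demethylated Luciferin-ME at its Km (100uM) in 100mM KPO4. After 10 min compound preincubation, NADPH regeneration ran the reaction 60 min at room temperature. Luciferin was read by luminescence, normalized to 57 uM furafylline.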
# [4] = NFAT Signaling Pathway (AID 444; active = well fitted curve in either direction with a large enough effect, not every such curve was filed as active;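 note: carbachol stimulus at about its EC50 of 1 µM final; % is set by controls: 0 for no effect and ±100 for the full control effect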); conditions: Jurkat NFAT-bla M1, carbachol, beta-lactamase ratio, 5 h; at 7.69 µM (top of the series) unless noted
# Summary of the method: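 Jurkat cells with NFAT-driven β-lactamase reporter and co-expressed M1 receptor, stimulated with carbachol (final 1 uM, ~EC50), compound titration, 5 h at 37 °C. CCF4 loaded 1 h at RT; 460/530 nm ratio gave %activity and AC50.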
# [5] = Stat Signaling Pathway (AID 446; active = well fitted curve in either direction with a large enough effect, not every such curve was filed as active;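 note: ME-180 cervical cancer cells given 40 pM IL-6 alongside compound; SIE-controlled beta-lactamase reporter measured as 460/530 nm FRET emission ratio; % is set by controls: 0 for no effect and ±100 for the full control effect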); conditions: ME-180 SIE beta-lactamase reporter, IL-6 stimulated, 5 h; at 7.69 µM (top of the series) unless noted
# Summary of the method: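 ME-180 SIE-bla cells; overnight plating; cpd + IL-6 40 pM, 5 h, 37 C; LiveBLAzer 2.5 h RT; 460/530 nm emission ratio. Normalized to 300 pM IL-6 and 125 nM JAK inhibitor controls.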
# [6] = target: Glucocorticoid receptor (Homo sapiens) (UniProt P04150); test: GR-GFP Redistribution (AID 450;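 active = compounds whose dose series gives a full or clear partial fitted curve of increased nuclear translocation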; note: potency is the fitted concentration of half-maximal effect); conditions: U2OS GR-GFP nuclear translocation, laser cytometry, 2 h
# [7] = target: Glucocorticoid receptor (Homo sapiens) (UniProt P04150); test: GR-EFC Redistribution (AID 451; calls by dose curve; note: potency is the fitted concentration of half-maximal effect); conditions: CHO-K1 GR-EFC translocation, beta-gal luminescence, 2 h
# Summary of the method: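 CHO-K1 cells expressing nuclear EA and GR-ED fragments of b-gal; compounds titrated up to 46 uM final, 2 h at 37 C. GR nuclear translocation read as complemented b-gal luminescence after 1 h RT detection.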
# [8] = target: Mitogen-activated protein kinase 10 (Mus musculus) (UniProt Q61831); test: JNK3 AlphaScreen Assay (AID 530; active = well fitted curve in either direction with a large enough effect, not every such curve was filed as active;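 note: kinase came from lysate of stimulated human HepG2 cells; signal reports phosphorylation of biotinylated GST-cJun 1-79 at Ser73 with 10 µM ATP; % is set by controls: 0 for no effect and ±100 for the full control effect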); conditions: JNK3 lysate, c-Jun phosphorylation; series mostly up to 57.1 µM
# Summary of the method: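 qHTS format: compounds tested as titrations against IL-1beta/TNF-alpha-activated HepG2 lysate JNK3 with biotin-GST-cJun substrate and 10 uM ATP at room temperature. Loss of anti-phospho-cJun AlphaScreen signal indicates inhibition.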
# [9] = target: Cytochrome P450 3A4 (Homo sapiens) (UniProt P08684); test: qHTS Assay for Inhibitors and Substrates of Cytochrome P450 3A4 (AID 884); conditions: recombinant CYP3A4, Luciferin-PPXE luminescence; series mostly up to 57.1 µM; note: potency is the fitted concentration of half-maximal effect; nearly all actives have a fitted effect of over 50% in size
# Summary of the method: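 20 nM human CYP3A4 with 25 uM Luciferin-PPXE (at KM) in 200 mM KPO4, preincubated 10 min with compound; NADPH regeneration started a 60 min RT reaction. Luciferin detected by luminescence, normalized to 57 uM ketoconazole as full inhibition.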
# [10] = target: Cytochrome P450 3A4 (Homo sapiens) (UniProt P08684); test: qHTS Assay for Activators of Cytochrome P450 3A4 (AID 885); conditions: recombinant CYP3A4, Luciferin-PPXE luminescence, 60 min; series mostly up to 57.1 µM; note: nearly all actives have a fitted effect of over 65% in size
# Summary of the method: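 20nM CYP3A4 + 25uM Luciferin-PPXE (=KM), 200mM KPO4; cpd 10 min RT; NADPH regen, 60 min RT; stop w/ detection buffer, 20 min; luminescence. Normalized to 57 uM ketoconazole.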
# [11] = target: Dual specificity protein kinase CLK4 (Homo sapiens) (UniProt Q9HAZ1); test: qHTS Assay for Inhibitors of CDC-like Kinase 4 (Kinase-Glo Assay) (AID 1770); conditions: recombinant Clk4, Kinase-Glo ATP depletion luminescence; series mostly up to 66.7 µM; note: nearly all actives have a fitted effect of over 65% in size; note: potency is the fitted concentration of half-maximal effect
# Summary of the method: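 25 nM Clk4 with 100 uM RS repeat peptide and 1 uM ATP (final) in Tris pH7.5, 10 mM MgCl2, 4.5 h at room temperature. Remaining ATP measured by Kinase-Glo luciferase luminescence.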
# [12] = target: Dual specificity protein kinase CLK4 (Homo sapiens) (UniProt Q9HAZ1); test: qHTS Assay for Inhibitors of CDC-like Kinase 4 (ADP-Glo Assay) (AID 1771); conditions: recombinant CLK4, ADP-Glo luminescence; series mostly up to 80 µM; note: nearly all actives have a fitted effect of over 70% in size; note: potency is the fitted concentration of half-maximal effect
# Summary of the method: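 Clk4 (25 nM) was incubated 1 hr at room temperature with 100 uM RS repeat peptide and 1 uM ATP in buffer with 2 mM MgCl2, 0.5 mM EGTA, 2.5 mM DTT. ADP formed was quantified by ADP-Glo luminescence.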
# [13] = target: Ubiquitin carboxyl-terminal hydrolase 1 (Homo sapiens) (UniProt O94782); test: Inhibitors of USP1/UAF1: Pilot qHTS (AID 504865); conditions: purified USP1/UAF1, Ub-rhodamine cleavage fluorescence; series mostly up to 54.9 µM; note: nearly all actives have a fitted effect of over 35% in size; note: potency is the fitted concentration of half-maximal effect
# Summary of the method: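 USP1/UAF1 complex at 1 nM preincubated 15 min at room temperature with compound, then Ub-Rho substrate added at 150 nM final. Fluorescence (480/540 nm) read kinetically in 50 mM HEPES pH 7.8, 0.5 mM EDTA, 1 mM TCEP, 0.1 mg/ml BSA, 0.01% Tween-20.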
# [14] = Primary qHTS for small molecule stabilizers of the endoplasmic reticulum resident proteome: Secreted ER Calcium Modulated Protein (SERCaMP) assay (AID 1508630); conditions: SH-SY5Y GLuc-SERCaMP (Gaussia luciferase released on ER calcium loss) secretion, thapsigargin, luminescence; series mostly up to 38.4 µM; note: % is set by controls: 0 for no effect and ±100 for the full control effect
# Summary of the method: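 GLuc-SERCaMP-expressing SH-SY5Y cells, pretreated 16 h with compound, are challenged with thapsigargin to empty ER calcium stores; after 4 h, coelenterazine is added directly to the medium and luminescence is imaged.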
# [15] = target: Cytochrome P450 2D6 (Homo sapiens) (UniProt P10635); test: qHTS Assay for Inhibitors and Substrates of Cytochrome P450 2D6 (AID 891); conditions: recombinant CYP2D6, luciferin-ME EGE luminescence; series mostly up to 57.1 µM; note: potency is the fitted concentration of half-maximal effect; nearly all actives have a fitted effect of over 60% in size
# Summary of the method: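 Human CYP2D6 (5 nM) with 30 uM Luciferin-ME EGE (at Km) in 100 mM KPO4, compound preincubated 10 min, then NADPH regeneration system for 60 min at room temperature. Luciferin read by luminescence; normalized to 1.43 uM quinidine.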
# [16] = target: 3',5'-cyclic-AMP phosphodiesterase 4B (Homo sapiens) (UniProt Q07343); test: qHTS Assay for Inhibitors of PDE-IV (AID 607; active = well fitted activation curve with a large enough effect in the main read-out, with a control signal flat, not every such curve was filed as active; note: % of control where 0% means no effect); conditions: HEK293 ACTOne CNG channel cells, membrane potential fluorescence; series mostly up to 22.9 µM
# Summary of the method: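 ACTOne HEK293 cells carry a modified cAMP-gated CNG channel and express endogenous PDE4; plated 1000 cells/well, compounds up to 22.9 uM final. Membrane-potential dye fluorescence (ex 535/em 590) was read; parental cells received 10 uM forskolin + 100 uM RO 20-1724.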
# [17] = target: Cytochrome P450 2C19 (Homo sapiens) (UniProt P33261); test: qHTS Assay for Inhibitors and Substrates of Cytochrome P450 2C19 (AID 899); conditions: recombinant CYP2C19, luciferin-H EGE luminescence; series mostly up to 57.1 µM; note: potency is the fitted concentration of half-maximal effect; nearly all actives have a fitted effect of over 60% in size
# Summary of the method: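 Luminescent read-out of luciferin formed from Luciferin-H EGE (10uM, equal to KM). Enzyme 5nM in 50mM KPO4; compound added, 10 min at 37C, then NADPH regenerating system for 60 min at 37C. Full inhibition defined by 57uM ketoconazole.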
# 3',5'-cyclic-AMP phosphodiesterase 4B (Homo sapiens), sequence (Q07343 whole entry, looked up): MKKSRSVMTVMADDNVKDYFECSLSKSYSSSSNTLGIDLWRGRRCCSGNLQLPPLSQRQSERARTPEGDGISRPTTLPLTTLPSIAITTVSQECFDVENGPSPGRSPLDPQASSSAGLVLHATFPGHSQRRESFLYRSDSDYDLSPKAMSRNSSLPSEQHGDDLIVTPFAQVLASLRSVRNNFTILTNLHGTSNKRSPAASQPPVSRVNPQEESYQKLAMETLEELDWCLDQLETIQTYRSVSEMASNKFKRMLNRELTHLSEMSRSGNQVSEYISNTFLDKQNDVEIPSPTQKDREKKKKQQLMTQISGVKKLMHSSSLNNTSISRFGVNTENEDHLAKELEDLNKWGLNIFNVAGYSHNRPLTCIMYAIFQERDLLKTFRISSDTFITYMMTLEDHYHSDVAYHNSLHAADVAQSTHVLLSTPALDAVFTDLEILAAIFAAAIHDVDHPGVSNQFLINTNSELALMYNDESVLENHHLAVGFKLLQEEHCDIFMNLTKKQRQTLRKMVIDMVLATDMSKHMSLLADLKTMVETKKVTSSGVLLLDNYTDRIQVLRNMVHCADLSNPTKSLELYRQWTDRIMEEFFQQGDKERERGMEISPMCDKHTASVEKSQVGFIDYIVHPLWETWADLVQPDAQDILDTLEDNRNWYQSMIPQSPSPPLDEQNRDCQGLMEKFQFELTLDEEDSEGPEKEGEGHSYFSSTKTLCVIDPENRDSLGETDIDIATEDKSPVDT
# Glucocorticoid receptor (Homo sapiens), sequence (P04150 whole entry, looked up, the tested form may be a part): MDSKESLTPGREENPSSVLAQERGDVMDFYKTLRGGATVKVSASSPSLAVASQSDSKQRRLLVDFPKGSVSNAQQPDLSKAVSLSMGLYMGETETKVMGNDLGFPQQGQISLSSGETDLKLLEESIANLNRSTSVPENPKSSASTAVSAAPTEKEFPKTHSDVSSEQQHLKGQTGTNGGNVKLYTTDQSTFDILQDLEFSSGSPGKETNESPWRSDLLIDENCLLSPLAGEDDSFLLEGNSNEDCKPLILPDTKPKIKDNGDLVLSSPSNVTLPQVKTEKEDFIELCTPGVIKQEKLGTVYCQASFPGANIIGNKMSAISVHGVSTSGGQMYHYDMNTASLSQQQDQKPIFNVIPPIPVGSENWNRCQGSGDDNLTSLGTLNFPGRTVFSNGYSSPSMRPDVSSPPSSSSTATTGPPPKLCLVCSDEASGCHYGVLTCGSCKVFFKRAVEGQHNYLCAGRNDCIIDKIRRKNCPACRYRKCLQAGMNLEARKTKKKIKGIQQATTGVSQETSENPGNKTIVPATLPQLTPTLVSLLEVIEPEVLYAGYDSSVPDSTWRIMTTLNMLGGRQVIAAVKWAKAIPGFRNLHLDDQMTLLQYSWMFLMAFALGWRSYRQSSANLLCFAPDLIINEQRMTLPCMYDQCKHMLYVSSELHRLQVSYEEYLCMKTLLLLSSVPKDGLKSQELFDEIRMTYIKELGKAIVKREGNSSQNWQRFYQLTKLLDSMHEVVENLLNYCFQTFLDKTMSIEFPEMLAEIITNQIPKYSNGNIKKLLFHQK
# Ubiquitin carboxyl-terminal hydrolase 1 (Homo sapiens), sequence (O94782 whole entry, looked up): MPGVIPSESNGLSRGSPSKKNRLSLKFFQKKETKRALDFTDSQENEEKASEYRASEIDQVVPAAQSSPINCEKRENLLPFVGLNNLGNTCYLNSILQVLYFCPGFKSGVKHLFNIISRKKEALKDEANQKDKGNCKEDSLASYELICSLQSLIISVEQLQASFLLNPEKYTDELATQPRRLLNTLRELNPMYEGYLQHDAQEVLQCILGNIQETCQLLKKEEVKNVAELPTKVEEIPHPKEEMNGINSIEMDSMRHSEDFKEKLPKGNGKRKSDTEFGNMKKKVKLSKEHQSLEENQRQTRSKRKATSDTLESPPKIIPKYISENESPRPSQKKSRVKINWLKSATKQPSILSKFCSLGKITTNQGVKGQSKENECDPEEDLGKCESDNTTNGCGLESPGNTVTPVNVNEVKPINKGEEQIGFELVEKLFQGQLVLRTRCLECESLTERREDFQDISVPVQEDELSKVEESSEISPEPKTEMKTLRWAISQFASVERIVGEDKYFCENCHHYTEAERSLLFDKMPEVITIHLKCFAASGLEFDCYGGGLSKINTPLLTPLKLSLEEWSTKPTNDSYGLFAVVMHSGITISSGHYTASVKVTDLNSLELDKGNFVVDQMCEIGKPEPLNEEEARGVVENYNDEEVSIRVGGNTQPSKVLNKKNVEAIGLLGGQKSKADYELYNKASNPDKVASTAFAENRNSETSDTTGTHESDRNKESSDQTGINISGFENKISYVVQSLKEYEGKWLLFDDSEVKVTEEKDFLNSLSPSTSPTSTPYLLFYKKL
# Cytochrome P450 3A4 (Homo sapiens), sequence (P08684 whole entry, looked up): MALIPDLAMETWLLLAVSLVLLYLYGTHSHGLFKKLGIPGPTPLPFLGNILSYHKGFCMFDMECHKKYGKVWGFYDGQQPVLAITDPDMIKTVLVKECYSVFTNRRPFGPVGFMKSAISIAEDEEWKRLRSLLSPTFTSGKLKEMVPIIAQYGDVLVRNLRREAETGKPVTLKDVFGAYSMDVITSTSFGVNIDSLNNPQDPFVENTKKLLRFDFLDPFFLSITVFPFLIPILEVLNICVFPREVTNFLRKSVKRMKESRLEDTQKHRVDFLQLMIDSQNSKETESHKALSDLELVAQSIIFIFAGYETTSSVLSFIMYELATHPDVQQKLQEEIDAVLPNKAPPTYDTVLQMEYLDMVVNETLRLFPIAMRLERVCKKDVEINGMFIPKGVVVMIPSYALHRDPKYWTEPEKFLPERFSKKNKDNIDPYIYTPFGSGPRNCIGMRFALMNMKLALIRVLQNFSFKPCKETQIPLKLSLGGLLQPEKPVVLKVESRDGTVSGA
# Lysosomal acid glucosylceramidase (Homo sapiens), sequence (P04062 whole entry, looked up): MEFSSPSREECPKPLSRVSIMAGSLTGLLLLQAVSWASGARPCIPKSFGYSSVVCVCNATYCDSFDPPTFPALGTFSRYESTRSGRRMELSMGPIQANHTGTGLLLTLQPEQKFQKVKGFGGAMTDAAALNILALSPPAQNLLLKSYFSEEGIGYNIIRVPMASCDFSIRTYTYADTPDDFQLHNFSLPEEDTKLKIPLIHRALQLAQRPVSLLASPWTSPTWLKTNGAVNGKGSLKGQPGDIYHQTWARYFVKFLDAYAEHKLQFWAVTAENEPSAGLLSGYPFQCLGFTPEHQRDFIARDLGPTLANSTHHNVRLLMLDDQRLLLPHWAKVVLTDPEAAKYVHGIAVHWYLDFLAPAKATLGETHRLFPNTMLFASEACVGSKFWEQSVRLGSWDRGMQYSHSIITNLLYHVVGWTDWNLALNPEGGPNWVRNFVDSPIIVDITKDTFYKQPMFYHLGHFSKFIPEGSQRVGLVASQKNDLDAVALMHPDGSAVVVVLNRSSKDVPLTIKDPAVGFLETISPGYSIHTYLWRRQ
# Cytochrome P450 1A2 (Homo sapiens), sequence (P05177 whole entry, looked up): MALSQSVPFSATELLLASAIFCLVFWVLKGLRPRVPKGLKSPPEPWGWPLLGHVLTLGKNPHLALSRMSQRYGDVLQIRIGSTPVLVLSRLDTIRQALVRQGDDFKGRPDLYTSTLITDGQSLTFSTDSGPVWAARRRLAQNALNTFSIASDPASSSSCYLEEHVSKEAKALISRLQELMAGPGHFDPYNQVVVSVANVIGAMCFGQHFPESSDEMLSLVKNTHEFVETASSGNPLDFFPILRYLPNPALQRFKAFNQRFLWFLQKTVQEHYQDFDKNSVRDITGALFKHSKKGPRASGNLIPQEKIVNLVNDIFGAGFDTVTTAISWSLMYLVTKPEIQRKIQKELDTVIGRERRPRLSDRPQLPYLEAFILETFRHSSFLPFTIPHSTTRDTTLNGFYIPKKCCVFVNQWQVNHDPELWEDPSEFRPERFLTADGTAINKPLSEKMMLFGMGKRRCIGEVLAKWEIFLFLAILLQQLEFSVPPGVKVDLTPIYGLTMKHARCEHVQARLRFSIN
# Dual specificity protein kinase CLK4 (Homo sapiens), sequence (Q9HAZ1 whole entry, looked up): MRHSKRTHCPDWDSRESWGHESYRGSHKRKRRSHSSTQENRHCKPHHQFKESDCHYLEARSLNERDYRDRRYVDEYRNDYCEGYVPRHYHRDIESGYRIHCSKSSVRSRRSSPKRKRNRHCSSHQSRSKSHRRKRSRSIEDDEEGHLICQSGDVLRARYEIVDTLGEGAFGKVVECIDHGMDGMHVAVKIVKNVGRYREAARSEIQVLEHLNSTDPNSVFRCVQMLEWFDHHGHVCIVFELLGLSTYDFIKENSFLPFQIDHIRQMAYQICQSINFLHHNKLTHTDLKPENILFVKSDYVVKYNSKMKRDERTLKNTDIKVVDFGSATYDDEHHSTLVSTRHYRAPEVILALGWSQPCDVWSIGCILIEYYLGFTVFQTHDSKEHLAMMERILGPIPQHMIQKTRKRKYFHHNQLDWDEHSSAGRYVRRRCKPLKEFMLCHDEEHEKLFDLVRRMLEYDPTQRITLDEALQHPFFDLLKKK
# Cytochrome P450 2D6 (Homo sapiens), sequence (P10635 whole entry, looked up): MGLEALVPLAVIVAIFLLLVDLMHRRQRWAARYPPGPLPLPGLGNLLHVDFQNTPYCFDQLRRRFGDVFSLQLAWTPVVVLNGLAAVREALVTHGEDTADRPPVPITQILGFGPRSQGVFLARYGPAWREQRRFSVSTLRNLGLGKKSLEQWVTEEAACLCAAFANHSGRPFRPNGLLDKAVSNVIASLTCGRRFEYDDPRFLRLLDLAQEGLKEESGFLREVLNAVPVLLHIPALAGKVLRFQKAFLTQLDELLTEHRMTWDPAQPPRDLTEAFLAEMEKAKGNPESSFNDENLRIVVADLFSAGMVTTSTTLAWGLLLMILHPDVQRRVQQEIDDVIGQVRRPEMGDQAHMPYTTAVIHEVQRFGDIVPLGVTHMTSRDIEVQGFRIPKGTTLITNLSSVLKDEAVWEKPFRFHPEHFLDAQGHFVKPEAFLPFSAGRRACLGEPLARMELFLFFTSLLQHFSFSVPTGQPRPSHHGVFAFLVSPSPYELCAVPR
Compound,Potency [1] [µM],"activity change, negative = inhibition [2] [%]",Potency [3],"activity change, negative = inhibition [4] [%]","activity, negative = inhibition [5] [%]",Potency [6] [µM],Potency [7] [µM],Potency [8],Potency [9],Potency [10],Potency [11],Potency [12],Potency [13],outcome [14],Potency [15],Potency [16],Potency [17]
CS(=O)(=O)Nc1cccc(-c2nc(NCc3ccccc3)c3ccccc3n2)c1,> 11.4,-10.8,2.51 µM (active),7.92,-10.7,> 46,> 46,inactive,3.16 µM (active),inactive,31.6 µM (active),28.2 µM (active),inactive,inactive,,,
COc1cccc(-c2nc(N(C)Cc3ccco3)c3ccccc3n2)c1,> 11.4,-7.73,0.316 µM (active),,-9.79,> 46,> 46,inactive,,inactive,12.6 µM (active),12.6 µM (active),,inactive,5.01 µM (active),,
CNc1nc(-c2ccoc2)nc2ccccc12,> 11.4,0.93,0.398 µM (active),-22.3,8.64,> 46,> 46,inactive,,inactive,inactive,inactive,,inactive,,inactive,
COc1ccc2[nH]cc(CCNc3cc(-c4cccnc4)ncn3)c2c1,> 11.4,-10.1,3.16 µM (active),15.6,-2.74,> 46,> 46,,3.98 µM (active),inactive,14.1 µM (active),15.8 µM (active),inactive,inactive,,inactive,
CCNc1ncc2nc(-c3cccs3)c(=O)n(Cc3ccc(F)cc3)c2n1,> 11.4,24.9,10 µM (active),-12.4,,> 9.22,> 46,,,inactive,inactive,inactive,20 µM (active),inactive,,inactive,
COc1ccc(CNc2ncncc2-c2cccc(C#N)c2)c(OC)c1,> 11.4,-5.26,7.94 µM (active),13.9,8.97,> 46,> 46,inactive,0.316 µM (active),inactive,28.2 µM (active),35.5 µM (active),inactive,inactive,5.01 µM (active),,5.01 µM (active)
